# According to PubChem BioAssay:
# The source made the active and inactive calls. Unless noted, how the calls were made is not given here.
# What was measured:
# [1] = anti-His antibody binders, primary screen, artefact control for SMM control protein annotation, biochemical, small-molecule microarray, 635 nm fluorescence (AID 1128); conditions: anti-His Alexa647 antibody binding, higher = more signal;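 further: score merges feature fluorescence with signal-to-noise for each printed compound spot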
# [2] = system: Human papillomavirus type 1a E7 protein (residues 1-88); assay: HPV1a E7 small-molecule binders, primary screen, biochemical, small-molecule microarray, residues 1-88, 635 nm (AID 1129); conditions: small-molecule microarray binding, fluorescence 635 nm; higher = more signal
# [3] = target: Focal adhesion kinase 1 (Homo sapiens) (UniProt Q05397); assay: small-molecule microarray binders of FAK, primary screen, biochemical, 635/667 nm fluorescence, BSA, DTT (AID 1130); conditions: PTK2 binding, 635 nm fluorescence, higher = more signal;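 further: composite of spot emission at 667 nm and signal to noise over triplicate slides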
# [4] = system: Fibrinogen (Alexa647-labelled); assay: fibrinogen binders on compound microarrays, profiling panel, artefact control for SMM control-protein annotation, biochemical, small-molecule microarray, 635/667 nm fluorescence (AID 1131); conditions: fibrinogen-A647 binding fluorescence, higher = more signal;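 further: z-score merges 667 nm fluorescence with per-spot signal-to-noise over triplicate slides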
# [5] = target: Follistatin (Homo sapiens) (UniProt P19883); assay: follistatin binders on small-molecule microarrays, primary screen, biochemical, small-molecule microarray, 635/667 nm fluorescence (AID 1132); conditions: FST binding, 635 nm fluorescence, higher = more signal
# [6] = target: Fibroblast growth factor 2 (Homo sapiens) (UniProt P09038); assay: FGF2 binders on small-molecule microarrays, primary screen, biochemical, small-molecule microarray, 635/667 nm fluorescence (AID 1133); conditions: small-molecule microarray binding, FGF2, fluorescence 635/667; higher = more signal
# [7] = mitochondrial membrane potential change in A549 cells, profiling panel, cell-based, JC-1 fluorescence, basal, 24 h, 100 nL (AID 1138); conditions: higher = more signal;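 further: A549 lung adenocarcinoma cells under basal conditions with no added stimulus; test concentration not given here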
# Lefty1 = Lefty1 binders on small-molecule microarrays, primary screen, biochemical, small-molecule microarray, 635/667 nm fluorescence (AID 1139); conditions: small-molecule microarray binding, fluorescence 635/667; higher = more signal
# [8] = system: wheat germ agglutinin (Triticum aestivum), Alexa647-labelled; assay: wheat germ agglutinin binders on compound microarrays, profiling panel, artefact control for SMM control-protein annotation, biochemical, small-molecule microarray, 635/667 nm fluorescence (AID 1140); conditions: WGA-A647 binding, 635 nm fluorescence, higher = more signal;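 further: score merges 667 nm feature emission with signal to noise over triplicate slides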
# [9] = target: Luciferin 4-monooxygenase (Photinus pyralis) (UniProt P08659); assay: firefly luciferase enzyme inhibitors, primary screen, biochemical, luminescence, purified enzyme, 2006 set (AID 1141); conditions: SteadyGlo luminescence, 30 min, higher = more signal, called active from +8 up or from −8 down;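 further: cell-free assay with purified firefly luciferase at 100 ng per well in PBS; test concentration not given here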
# [10] = system: Wnt5a (protein binding on small-molecule microarray); assay: Wnt5a binders on small-molecule microarray, primary screen, biophysical, 635/667 nm fluorescence (AID 1142); conditions: 635 nm fluorescence, higher = more signal;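 further: fluorescence read at 667 nm with signal to noise per printed feature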
# [11] = cell viability in Huh7 cells, primary screen, cytotoxicity control for HCV replication inhibitor project, CellTiter-Glo luminescence, basal, 48 h (AID 1143); conditions: Huh7 HCV replicon, higher = more signal, called active from +8 up or from −8 down;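 further: Huh7 hepatoma cells carrying a hepatitis C replication reporter with no stimulus; test concentration not given here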
# [12] = P. aeruginosa biofilm formation inhibitors, primary screen, PAO1 strain, BacTiter-Glo luminescence, LB-PBS (AID 1144); conditions: 12 h, higher = more signal
# [13] = CREB reporter modulators without forskolin, primary screen, cell-based, PC12, CRE-LacZ reporter, unstimulated (AID 1145); conditions: no forskolin, luminescence, 4.5 h, higher = more signal, called active from +8 up or from −8 down
# [14] = CREB reporter modulators under forskolin, primary screen, cell-based, PC12, CRE-LacZ reporter, forskolin-stimulated (AID 1146); conditions: luminescence, 4.5 h, higher = more signal, called active from +8 up or from −8 down;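 further: PC12 cells with 6xCRE LacZ reporter stimulated by forskolin 10 µM; beta-galactosidase reporter signal reflecting CREB driven transcription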
# [15] = target: Streptavidin (Streptomyces avidinii) (UniProt P22629); assay: streptavidin binders on small-molecule microarray, primary screen, artefact control for SMM compound annotation, biophysical, 635/667 nm fluorescence (AID 1147); conditions: streptavidin binding, higher = more signal;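 further: signal reflects streptavidin binding to arrayed compounds as a control protein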
# [16] = small-molecule binders of probe aInhba, primary screen, biochemical, small-molecule microarray, 635/667 nm fluorescence (AID 1148); conditions: higher = more signal;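 further: score merges 667nm spot fluorescence with signal-to-noise for antibody binding to printed compounds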
# Torsin-1A (Homo sapiens) [17] = target: Torsin-1A (Homo sapiens) (UniProt O14656); assay: torsin A binders from cell lysate, primary screen, small-molecule microarray, wild-type, 635/667 nm (AID 1149); conditions: COS7 hTOR1A-WT lysate, 635 nm fluorescence, higher = more signal
# Torsin-1A (Homo sapiens) [18] = target: Torsin-1A (Homo sapiens) (UniProt O14656); assay: small-molecule binders of mutant TOR1A in lysate, primary screen, cell lysate, small-molecule microarray, COS7 lysate, 635/667 nm fluorescence (AID 1150); conditions: COS7 hTOR1A mutant lysate, 635 nm fluorescence, higher = more signal;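 further: score pools 667 nm emission and signal to noise measuring lysate protein binding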
# [19] = system: Sonic hedgehog protein (Shh); assay: small-molecule binders of Shh protein, primary screen, biochemical, small-molecule microarray, 635/667 nm fluorescence (AID 1151); conditions: small-molecule microarray binding, 635 nm fluorescence; higher = more signal;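 further: Shh protein binding to compounds spotted on small-molecule microarray slides; score combines spot fluorescence intensity with signal-to-noise across triplicate slides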
# Streptavidin (Streptomyces avidinii), sequence (P22629 whole entry, looked up): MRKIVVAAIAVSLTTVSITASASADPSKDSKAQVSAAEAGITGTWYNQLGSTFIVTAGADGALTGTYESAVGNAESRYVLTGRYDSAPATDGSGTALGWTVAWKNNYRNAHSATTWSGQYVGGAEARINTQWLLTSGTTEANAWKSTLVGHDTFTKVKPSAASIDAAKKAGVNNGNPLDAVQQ
# Follistatin (Homo sapiens), sequence (P19883 whole entry, looked up): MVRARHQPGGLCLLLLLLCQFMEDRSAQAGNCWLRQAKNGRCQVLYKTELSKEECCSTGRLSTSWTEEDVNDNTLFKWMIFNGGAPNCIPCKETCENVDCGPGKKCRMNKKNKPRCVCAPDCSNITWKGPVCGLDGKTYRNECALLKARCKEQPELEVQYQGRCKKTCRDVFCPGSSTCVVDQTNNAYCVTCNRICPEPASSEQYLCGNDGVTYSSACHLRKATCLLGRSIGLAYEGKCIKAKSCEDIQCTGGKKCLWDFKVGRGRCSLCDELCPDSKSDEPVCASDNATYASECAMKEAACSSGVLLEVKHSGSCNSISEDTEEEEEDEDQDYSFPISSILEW
# Torsin-1A (Homo sapiens), sequence (O14656 whole entry, looked up): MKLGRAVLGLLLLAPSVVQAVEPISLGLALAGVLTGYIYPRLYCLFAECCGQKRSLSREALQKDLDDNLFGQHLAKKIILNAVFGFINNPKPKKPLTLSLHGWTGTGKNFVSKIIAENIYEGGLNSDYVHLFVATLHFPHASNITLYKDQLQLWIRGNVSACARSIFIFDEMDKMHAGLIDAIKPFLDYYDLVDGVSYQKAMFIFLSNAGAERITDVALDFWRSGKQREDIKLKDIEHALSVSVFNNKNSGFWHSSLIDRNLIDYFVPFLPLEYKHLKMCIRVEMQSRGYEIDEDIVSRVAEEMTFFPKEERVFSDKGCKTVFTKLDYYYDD
# Focal adhesion kinase 1 (Homo sapiens), sequence (Q05397 whole entry, looked up): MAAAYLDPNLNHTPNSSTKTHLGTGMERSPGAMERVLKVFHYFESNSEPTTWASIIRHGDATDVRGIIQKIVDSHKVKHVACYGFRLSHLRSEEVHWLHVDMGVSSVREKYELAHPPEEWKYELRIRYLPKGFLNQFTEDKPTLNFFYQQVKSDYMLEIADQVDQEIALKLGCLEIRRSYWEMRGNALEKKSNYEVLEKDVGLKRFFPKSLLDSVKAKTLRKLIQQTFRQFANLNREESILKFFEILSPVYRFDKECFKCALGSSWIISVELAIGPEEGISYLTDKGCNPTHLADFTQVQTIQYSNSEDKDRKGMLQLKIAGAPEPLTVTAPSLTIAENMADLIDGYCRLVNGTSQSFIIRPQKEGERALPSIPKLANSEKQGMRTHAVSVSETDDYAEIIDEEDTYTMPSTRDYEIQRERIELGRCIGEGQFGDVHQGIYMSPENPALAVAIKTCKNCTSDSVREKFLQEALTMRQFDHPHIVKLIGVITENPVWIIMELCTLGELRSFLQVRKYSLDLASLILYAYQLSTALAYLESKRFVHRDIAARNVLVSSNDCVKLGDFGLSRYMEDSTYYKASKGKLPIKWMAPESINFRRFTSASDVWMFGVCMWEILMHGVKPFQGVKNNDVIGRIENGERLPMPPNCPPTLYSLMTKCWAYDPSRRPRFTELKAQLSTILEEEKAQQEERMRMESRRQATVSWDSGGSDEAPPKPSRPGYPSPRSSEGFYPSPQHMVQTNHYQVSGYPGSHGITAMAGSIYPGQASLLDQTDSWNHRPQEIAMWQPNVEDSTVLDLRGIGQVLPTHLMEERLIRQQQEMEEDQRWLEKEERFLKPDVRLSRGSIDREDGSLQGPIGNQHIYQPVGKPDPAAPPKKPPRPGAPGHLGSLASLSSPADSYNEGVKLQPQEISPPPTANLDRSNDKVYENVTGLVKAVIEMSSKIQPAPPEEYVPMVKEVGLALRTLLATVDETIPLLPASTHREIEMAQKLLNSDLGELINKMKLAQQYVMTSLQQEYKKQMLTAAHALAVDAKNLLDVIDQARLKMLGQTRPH
# Luciferin 4-monooxygenase (Photinus pyralis), sequence (P08659 whole entry, looked up): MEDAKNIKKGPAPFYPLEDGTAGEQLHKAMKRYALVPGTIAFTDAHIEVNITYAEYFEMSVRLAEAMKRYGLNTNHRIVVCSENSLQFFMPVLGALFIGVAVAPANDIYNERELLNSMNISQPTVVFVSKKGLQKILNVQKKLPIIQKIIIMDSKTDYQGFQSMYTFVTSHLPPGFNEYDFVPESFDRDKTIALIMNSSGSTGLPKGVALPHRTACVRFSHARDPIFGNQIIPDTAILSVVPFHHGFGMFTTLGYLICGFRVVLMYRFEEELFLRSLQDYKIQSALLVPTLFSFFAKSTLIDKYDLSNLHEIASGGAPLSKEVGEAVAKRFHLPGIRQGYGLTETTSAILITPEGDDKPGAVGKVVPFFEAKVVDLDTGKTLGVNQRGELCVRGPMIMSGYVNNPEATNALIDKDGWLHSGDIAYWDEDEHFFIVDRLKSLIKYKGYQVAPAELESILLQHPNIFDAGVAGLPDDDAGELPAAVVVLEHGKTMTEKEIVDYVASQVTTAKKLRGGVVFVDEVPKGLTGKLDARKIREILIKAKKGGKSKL
# Fibroblast growth factor 2 (Homo sapiens), sequence (P09038 whole entry, looked up): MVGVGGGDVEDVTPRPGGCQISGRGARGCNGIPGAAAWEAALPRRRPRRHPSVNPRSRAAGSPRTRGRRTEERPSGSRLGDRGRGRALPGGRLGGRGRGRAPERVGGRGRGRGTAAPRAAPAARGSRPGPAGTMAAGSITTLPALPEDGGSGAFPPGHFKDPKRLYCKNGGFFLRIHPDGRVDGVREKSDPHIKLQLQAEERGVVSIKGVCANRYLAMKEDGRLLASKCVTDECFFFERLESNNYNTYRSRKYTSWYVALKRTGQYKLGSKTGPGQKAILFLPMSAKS
Structure (SMILES),composite z-score [1],composite z-score [2],composite z-score [3],composite z-score [4],composite z-score [5],composite z-score [6],z-score [7],composite z-score (Lefty1),composite z-score [8],z-score [9],composite z-score [10],z-score [11],z-score [12],z-score [13],z-score [14],composite z-score [15],composite z-score [16],composite z-score (Torsin-1A (Homo sapiens) [17]),composite z-score (Torsin-1A (Homo sapiens) [18]),composite z-score [19]
COc1c(C)cc(-c2cc3c(c(Cc4ccccc4)n2)[Si](C(C)C)(C(C)C)OC3)cc1C,0.0134,-0.006,0.212,0.0295,0.308,0.0273,0.0666,0.708,-0.063,0.674 (inactive),0.0025,0.428 (inactive),0.602 (inactive),-0.0848 (inactive),-0.47 (inactive),0.169,-0.128,-0.0914,-0.105,0.513
CC(C)(C)OC(=O)CC[C@]1(C(=O)O)N=C(c2ccc(OCCCO)cc2)O[C@H]1c1ccccc1,0.548,0.611,0.0043,0.284,0.329,-0.236,-0.132,0.0766,0.247,0.476 (inactive),-0.221,-1.48 (inactive),-0.278 (inactive),-0.986 (inactive),-0.72 (inactive),0.235,-0.102,-0.272,0.113,-0.899
C[C@H]1ON(c2ccc(C(=O)OC(C)(C)C)cc2)[C@@H](c2ccc(O)cc2)[C@@H]1C(=O)N1C(=O)OC[C@@H]1c1ccccc1,0.82,1.13,0.429,0.935,1.22,1.4,-0.802,0.724,0.38,-0.587 (inactive),0.382,-2.3 (inactive),-0.0446 (inactive),0.846 (inactive),0.0621 (inactive),0.179,-0.114,-0.0484,0.39,1.97
CCOC(=CC(=O)OC)CC(O)c1cccc(Cl)c1 (stereo not given),1.83,1.15,0.702,-0.76,-0.23,-0.745,1.32,-0.417,1.22,-0.135 (inactive),-0.256,-3.84 (inactive),0.114 (inactive),0.584 (inactive),-0.216 (inactive),-0.668,-0.204,1.31,0.522,-0.41
COC(=O)[C@@]1(Cc2ccc(OC)cc2)[C@H]2c3cc(C(=O)N(C)C)n(Cc4nc5ccccc5[nH]4)c3C[C@H]2CN1C(=O)c1ccccc1,1.39,1.26,1.34,0.991,0.907,-0.295,1.95,-0.117,1.35,2.41 (inactive),0.38,-3.83 (inactive),0.179 (inactive),-0.375 (inactive),-0.139 (inactive),1.12,0.698,0.314,0.432,-0.388
C=C(COC)/C(=C/C[C@@H](OC(=O)c1ccncc1)c1ccc(OCCO)cc1)c1cnc2ccccc2c1,0.866,1.13,0.0089,0.94,1.46,1.74,0.703,1.49,0.798,-2.4 (inactive),0.884,-3.25 (inactive),-1.28 (inactive),7.95 (inactive),0.34 (inactive),2.13,0.0419,0.77,0.327,2.09
O=C1OCC=C[C@H]2OC34C=CCN(c5ccc(Cl)cc5)C(=O)[C@H]3N(CCCCCO)C(=O)[C@@H]4[C@@H]12 (stereo not given in full),3.93,-0.434,0.0336,-0.825,-1.03,-0.994,0.731,-1.52,-0.519,-0.232 (inactive),-0.391,-0.116 (inactive),1.73 (inactive),0.183 (inactive),0.168 (inactive),-1.18,-0.128,0.172,2.22,-0.695
C=CCNC(=O)[C@@H]1[C@H]2C(=O)O[C@H](c3ccccc3)[C@H](c3ccccc3)N2[C@H](c2ccc(OCCO)cc2)[C@@]12C(=O)N(C(=O)OCCOC)c1ccc(C#CC3=CCCCC3)cc12,0.864,1.23,0.677,0.871,1.31,0.985,-1.03,1.05,0.522,-1.25 (inactive),0.335,-2.81 (inactive),0.576 (inactive),0.2 (inactive),0.886 (inactive),0.902,0.104,0.694,0.823,1.46
CCC[C@@H]1C[C@@]1(CCC)[C@@H](NP(=O)(c1ccccc1)c1ccccc1)c1ccc(Cl)cc1,-0.649,-0.472,-0.371,-0.428,-0.216,-0.475,-1.22,-0.413,-0.619,1.71 (inactive),-0.298,-1.4 (inactive),0.22 (inactive),0.0007 (inactive),-0.113 (inactive),-0.749,-0.232,-0.753,-0.731,-0.447
C[C@H]1C2=C3C(CC[C@H]4C(OCc5ccc(F)cc5C(F)(F)F)OC[C@](C)([C@@H]34)N(C(=O)OC(C)(C)C)C2)C(CO)C1CO (stereo not given in full),0.0803,1.12,0.882,0.944,0.578,-1.89,1.31,-0.781,0.608,0.608 (inactive),0.24,-2.85 (inactive),0.36 (inactive),0.779 (inactive),0.677 (inactive),1.38,-0.0214,0.28,0.222,-1.38
